From PubChem BioAssay
SW480 rereplic: inducers of DNA re-replication in SW480 colon cancer cells. SW480 DNA re-replication, Hoechst DNA content imaging, 48 h. Potency, µM (highest dose often 46.1 µM), for the others: at the top dose re-replication activation, actives largely listed as activators. actives 1.8% (n = 340,000). AID 624297; also: potency is read from the fitted curve at half-maximal effect; % of control where 0% means no effect; nearly all actives have a fitted effect of over 55% in size
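Compounds, transferred as 23 nL by pin tool, were incubated with cells for 48 hr; DNA content per nucleus was then quantified by Hoechst staining and fluorescence plate imaging.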
MCF10A rereplic: DNA re-replication induction in MCF 10a cells. MCF 10A DNA re-replication, Hoechst nuclear intensity, 48 h. Potency, µM (series often up to 46.1 µM), without a hit: top-dose activity, positive = re-replication, actives largely listed as activators. actives 2.9% (n = 350,000); also: potency is read from the fitted curve at half-maximal effect; % of control where 0% means no effect; nearly all actives have a fitted effect of over 50% in size
KCNH2 3.1 inh: blocks the human KCNH2 3.1 channel isoform. activity change, % (tested at about 1.8 µM). U2OS KCNH2 3.1, thallium flux FluxOr; active compounds read low. AID 720553. actives 0.95% (n = 340,000);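 active = maximum activity change below -70%; inconclusive = maximum activity change from -70% to -50%; inactive = maximum activity change above -50%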;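 also: thallium influx rate constant from kinetic fluorescence after stimulation buffer; % is scaled to controls: 0 for no effect and ±100 for the full control effect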
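Thallium flux via FluxOr fluorescence (Red40 quencher, 45 min loading) in U2OS cells virally expressing the KCNH2 3.1 isoform (1.77 x 10^8 /mL virus, overnight at 37 C). Rate constants from 2-min kinetic reads post-stimulation, normalised to positive and negative controls.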
KB-3-1 tox: KB-3-1 parental cell cytotoxicity. Potency, µM (doses to about 46.1 µM), most hits filed as cytotoxic. actives 1.4% (n = 400,000). KB-3-1 viability, CellTiter-Glo ATP luminescence, 72 h. AID 1347075; also: potency is read from the fitted curve at half-maximal effect; % is scaled to controls: 0 for no effect and ±100 for the full control effect; nearly all actives have a fitted effect of over 60% in size
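Cytotoxicity measured as CellTiter-Glo luminescence after 72 h at 37 C. Compound titrations were pinned onto drug-naive KB-3-1 parental adenocarcinoma cells grown in DMEM with 10% FBS, and normalized data fitted to concentration-response curves.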
KB-V1 cytotox: KB-V1 MDR subline cytotoxicity. KB-V1 MDR cells viability, CellTiter-Glo, 72 h. Potency, µM (doses to about 46.1 µM), usual class: cytotoxic. actives 3.4% (n = 400,000); also: potency is read from the fitted curve at half-maximal effect; % is scaled to controls: 0 for no effect and ±100 for the full control effect; nearly all actives have a fitted effect of over 60% in size
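In this primary screen, KB-V1 cells overexpressing P-gp are incubated with library compounds (lowest to highest concentration) for 72 h at 37 degrees C before a luminescent ATP viability read.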
KCNH2 WT inh: inhibitors of human wildtype KCNH2 potassium channel; Q12809; U2OS, BacMam KCNH2, thallium flux FluxOr; active compounds read low; activity change, % at 1.84 µM; actives 0.37% (n = 340,000); AID 720551;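 active = maximum activity change below -70%; inconclusive = maximum activity change between -70% and -50%; inactive = maximum activity change above -50%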; also: % is scaled to controls: 0 for no effect and ±100 for the full control effect
Target sequence (Q12809 whole entry, looked up): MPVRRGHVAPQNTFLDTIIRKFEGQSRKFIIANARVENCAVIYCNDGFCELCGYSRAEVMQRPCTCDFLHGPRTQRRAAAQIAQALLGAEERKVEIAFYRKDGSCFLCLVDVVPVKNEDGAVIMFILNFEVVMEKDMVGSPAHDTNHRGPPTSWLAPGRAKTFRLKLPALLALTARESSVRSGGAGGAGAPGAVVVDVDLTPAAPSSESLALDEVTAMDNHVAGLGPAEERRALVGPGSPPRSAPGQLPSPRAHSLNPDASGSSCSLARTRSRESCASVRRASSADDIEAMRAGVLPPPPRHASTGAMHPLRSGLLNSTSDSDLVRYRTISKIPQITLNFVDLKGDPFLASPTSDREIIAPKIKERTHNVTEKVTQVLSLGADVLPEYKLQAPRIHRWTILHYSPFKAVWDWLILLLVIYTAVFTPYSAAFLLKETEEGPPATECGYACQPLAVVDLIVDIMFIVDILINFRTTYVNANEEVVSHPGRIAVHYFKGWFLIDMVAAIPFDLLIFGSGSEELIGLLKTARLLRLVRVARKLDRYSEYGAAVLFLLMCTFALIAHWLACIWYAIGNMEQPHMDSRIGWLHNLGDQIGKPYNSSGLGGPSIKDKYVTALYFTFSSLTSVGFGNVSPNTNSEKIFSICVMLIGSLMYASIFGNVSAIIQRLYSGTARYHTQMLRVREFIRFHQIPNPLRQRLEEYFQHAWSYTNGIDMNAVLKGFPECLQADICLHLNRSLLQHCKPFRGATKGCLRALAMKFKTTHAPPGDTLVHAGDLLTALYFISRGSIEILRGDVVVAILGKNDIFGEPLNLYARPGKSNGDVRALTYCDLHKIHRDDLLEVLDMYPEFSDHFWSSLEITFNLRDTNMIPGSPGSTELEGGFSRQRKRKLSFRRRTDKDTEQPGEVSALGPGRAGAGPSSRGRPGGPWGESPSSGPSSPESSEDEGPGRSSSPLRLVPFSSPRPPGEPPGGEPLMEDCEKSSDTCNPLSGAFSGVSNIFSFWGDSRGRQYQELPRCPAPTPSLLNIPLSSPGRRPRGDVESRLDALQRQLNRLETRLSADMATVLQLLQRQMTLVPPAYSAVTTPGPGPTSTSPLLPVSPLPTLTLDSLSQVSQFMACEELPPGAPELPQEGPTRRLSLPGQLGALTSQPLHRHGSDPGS
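U2OS cells were transduced with wild-type KCNH2 virus (2.03 x 10^8 / mL) for 4 h at room temperature, then cultured overnight at 37 C. Thallium flux was read with FluxOr dye. Rate constants were normalized to DMSO controls.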
* marks the source's active call; other numbers are inactive results; i = inactive; ? = inconclusive; . = no result given; ! = not active in a repeat. Shown are actives, neighbours in structure and some others; about 7.6% of the full set was active somewhere. Unless noted, calls follow the shape of the dose curve; as a rule, active = well fitted curve in the direction sought with a large enough effect; inconclusive = small, poorly fitted or top-dose-only effect, or another doubt; inactive = no such curve, though single readings can be large; an effect the other way counts as inactive or inconclusive.

SMILES	SW480 rereplic	MCF10A rereplic	KCNH2 3.1 inh	KB-3-1 tox	KB-V1 cytotox	KCNH2 WT inh
Cc1ccc(C(=O)N/C(=C\c2ccc(-c3ccccc3[N+](=O)[O-])o2)C(=O)NCCN(C)C)cc1	2.91µM*	-2.1%	-9.1	i	?	1.0
O=[N+]([O-])c1cc(-c2nc(-c3ccccc3)no2)ccc1NCCc1ccccc1	.	.	.	i	i	.
CCOC(=O)c1cc(-c2ccc3c(c2)OCCO3)nc2c1c(C)nn2CCC#N	?	11.6µM*	38.1	i	i	-0.6
CCOc1cc(/C=C\c2[nH]c(=O)[nH]c(=O)c2[N+](=O)[O-])ccc1OC(C)CC (configuration not stated)	23.1µM*	?	0.3	i	i	-2.4
Clc1ccc(Cn2cc3c(n2)-c2cc4ccccc4n2C3)cc1	.	.	.	i	i	.
O=C(CN1C(=O)COc2ccc(S(=O)(=O)N3CCCCCC3)cc21)N1CCN(c2ccc(F)cc2)CC1	.	.	.	i	i	.
CCOc1ccc(C(=O)Nc2ccc(-c3nc4ccccc4[nH]3)cc2)cc1Cl	.	.	.	i	?	.
Cc1cc(NC(=O)CSCc2nc(-c3cccc(F)c3)oc2C)no1	-4.1%	0.9%	-20.4	i	i	-8.3
COc1ccc(-n2c(N)c(C(=O)NCC3CCCO3)c3nc4ccccc4nc32)c(OC)c1 (configuration not stated)	?	?	-7.9	i	i	-22.4
NC1=C(Cl)C(=O)c2ccc(S(N)(=O)=O)cc2C1=O	0.731µM*	1.46µM*	-9.3	?	?	-2.0
CCNC(=S)/N=C(\N)Nc1nc(C)c2cc(C)ccc2n1	6.4%	6.3%	1.9	?	9.2µM*	-5.4
Cc1cccc(OCC(=O)Nc2ccccc2N2CCN(C)CC2)c1	4.7%	-0.5%	0.8	i	?	20.7
CCOc1ccc(CCNC(=O)c2cc3c(=O)n(C)c4ccccc4c3n2C)cc1OCC	.	.	.	?	i	.
COc1ccc(OC)c(/C=C/C(=O)OCC(=O)N2CCCC2)c1	1.2%	-4.3%	8.0	i	i	-5.4
CSc1ccccc1OCc1cc(C(=O)N2CCN(C3CCCC3)C(=O)C2)no1	-2.9%	0.6%	0.2	i	14.6µM*	0.1
COc1cc(C)ccc1OCc1cc(C(=O)NC(c2ccccn2)C(F)(F)F)no1 (configuration not stated)	.	.	-86.6*	i	?	-1.7
CCC(=O)Nc1cccc(C(=O)/C=C/c2cc(Br)ccc2OC)c1	3.66µM*	2.91µM*	-27.1	i	18.4µM*	-14.9
Cc1ccc(NS(=O)(=O)c2cccc(C(=O)NC3CCN(Cc4ccccc4)CC3)c2)c(C)c1	195.0%	-1.2%	-102.2*	?	i	-2.1
Cc1cc(N2CCN(c3ccccc3)CC2)nc(-n2nc(C)cc2C)n1	?	?	-11.5	i	2.59µM*	34.0
COc1ccc(-c2cc(C(=O)OCC(=O)NC3CC3)c3ccccc3n2)cc1	2.5%	1.7%	0.6	i	i	5.1
Cc1nnnn1/C(=C\c1ccccc1)C(=O)OCC(=O)NC1CCCCC1	23.1µM*	?	3.6	i	i	16.3
COc1ccc(CN2[C@@H](CC(=O)O)c3ccc(/C=C/C(=O)O)cc3S2(=O)=O)cc1	.	.	.	i	i	.
CCOc1ccc2nc(NCCNC(=O)Nc3ccccc3)c(C#N)cc2c1	?	?	-16.7	i	?	0.5
O=C(Nc1ccc(Cl)cc1)[C@@H]1[C@@H]2C(=O)N(c3ccc(Cl)cc3)C(=O)[C@@H]2[C@H]2C=CC=NN21	6.4%	?	-114.3*	i	i	8.5
CCN1CCN(C(c2ccccc2Cl)c2sc3nc(-c4ccco4)nn3c2O)CC1 (configuration not stated)	.	.	.	i	i	.
Cc1noc(C)c1C(=O)Nc1nc(-c2ccc(F)c(F)c2)cs1	-8.2%	-6.2%	3.0	i	20.6µM*	-0.3
CCn1c(SCC(=O)N/N=C/C(C)=C\c2ccco2)nnc1-c1ccccc1	-2.7%	?	8.5	i	i	7.6
